The assay deals with Trichoderma virens ATCC 9645. As to the kind of experiment: growth yield (OD600) with compound + IPBC relative to untreated control; higher = less growth inhibition. To be noted: compound concentration: 100 uM, IPBC concentration: 200 ng/ml. The procedure, abridged:
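Trichoderma virens ATCC 9645 spores at 15,000 spores ml^−1 in potato dextrose broth were exposed in 96-well plates to library compounds at 100 μM final, with or without a biocide at 200 ng ml^−1. After growth at 30 °C, OD600 was read at 40 h and 72 h. Values are growth relative to the control without either agent, averaged over duplicate screens.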

Where a name gives a salt, the structure may show the parent alone. ± gives the standard error. About 130 (10%) of roughly 1,300 compounds showed an effect of 50% or more. Many of the other results were omitted from the sample, so strong results are more common in it than they were.

With `O=C1CN(/N=C/c2ccc(-c3ccc([N+](=O)[O-])cc3)o2)C(=O)N1` [Dantrolene sodium salt] + CCCCNC(=O)OCC#CI [3-iodo-2-propynyl butylcarbamate (IPBC)], the growth yield is 103 ± 3.8% (40 h) and 104 ± 3.1% (72 h).
Taken in the same sequence, the figures for `CCCCC(CC)CNC(=N)NC(=N)NCCCCCCNC(=N)NC(=N)NCC(CC)CCCC` (stereo not drawn) [Alexidine dihydrochloride] + CCCCNC(=O)OCC#CI [3-iodo-2-propynyl butylcarbamate (IPBC)] were 2.5415 ± 3.6e-15% and 2.94 ± 0.21%.
As to `Cn1c(=O)c2c(ncn2CC(=O)O)n(C)c1=O` [Acefylline] + CCCCNC(=O)OCC#CI [3-iodo-2-propynyl butylcarbamate (IPBC)], the growth yield (40 h) is 90.1 ± 2.1% and the growth yield (72 h) came out at 91.1 ± 2%.
On to `NCC(CC(=O)O)c1ccc(Cl)cc1` (racemic) [Baclofen (R,S)] + CCCCNC(=O)OCC#CI [3-iodo-2-propynyl butylcarbamate (IPBC)], for which the growth yield reads like this: (40 h) 96.1 ± 4%; (72 h) 96.8 ± 3.2%.
Taken in the same sequence, the figures for `O=C(O)c1cccnc1` [Niacin] + CCCCNC(=O)OCC#CI [3-iodo-2-propynyl butylcarbamate (IPBC)] were 105 ± 1.9% and 102.8 ± 0.84%.
Taken in the same sequence, the figures for `CC(=O)Oc1ccccc1C(=O)Oc1ccccc1C(=O)O` [Acetylsalicylsalicylic acid] + CCCCNC(=O)OCC#CI [3-iodo-2-propynyl butylcarbamate (IPBC)] were 85 ± 1.8% and 89.7 ± 2.2%.
The matching figures for `O=C(Oc1cccc2cccnc12)c1ccccc1` [Benzoxiquine] + CCCCNC(=O)OCC#CI [3-iodo-2-propynyl butylcarbamate (IPBC)]: 36.4 ± 0.48% and 65.5 ± 0.73%.
In the case of `Fc1ccc([C@@H]2CCNC[C@H]2COc2ccc3c(c2)OCO3)cc1` [Paroxetine Hydrochloride] + CCCCNC(=O)OCC#CI [3-iodo-2-propynyl butylcarbamate (IPBC)], the growth yield turned out to be 68 ± 4.8% (40 h) and 92.5 ± 2.5% (72 h).
Consider `O=C(O)CNC(=O)C(CS)Cc1ccccc1` (stereo not drawn) [Thiorphan] + CCCCNC(=O)OCC#CI [3-iodo-2-propynyl butylcarbamate (IPBC)], for which the growth yield turned out to be 88.16 ± 0.48% (40 h) and 90% (72 h).
The matching figures for `C/C(=C(\CCOP(=O)(O)O)SC(=O)c1ccccc1)N(C=O)Cc1cnc(C)nc1N` [Benfotiamine] + CCCCNC(=O)OCC#CI [3-iodo-2-propynyl butylcarbamate (IPBC)]: 89.6 ± 4.1% and 90.3 ± 3.7%.
On to `COc1cc(C)nc(-n2nc(C)cc2OC)n1` [Epirizole] + CCCCNC(=O)OCC#CI [3-iodo-2-propynyl butylcarbamate (IPBC)], for which the growth yield (40 h) amounted to 92.3 ± 7.5% and the growth yield (72 h) stood at 101 ± 6.2%.
With `C[C@@H](CN1CC(=O)NC(=O)C1)N1CC(=O)NC(=O)C1` [Dexrazoxane hydrochloride] + CCCCNC(=O)OCC#CI [3-iodo-2-propynyl butylcarbamate (IPBC)], the growth yield runs as follows: (40 h) 109.4 ± 0.48%; (72 h) 106 ± 4.2%.
On to `CCN(CC)C(=O)/C(C#N)=C/c1cc(O)c(O)c([N+](=O)[O-])c1` [Entacapone] + CCCCNC(=O)OCC#CI [3-iodo-2-propynyl butylcarbamate (IPBC)], for which the growth yield was 88 ± 0.64% (40 h) and 80.4 ± 1.4% (72 h).
The matching figures for `Cc1ccc(C(=O)c2cc(O)c(O)c([N+](=O)[O-])c2)cc1` [Tolcapone] + CCCCNC(=O)OCC#CI [3-iodo-2-propynyl butylcarbamate (IPBC)]: 47.5 ± 3.3% and 56 ± 2.7%.
Taken in the same sequence, the figures for `NC[C@@H]1O[C@@H](O[C@H]2[C@H](O)[C@@H](O[C@H]3O[C@H](CO)[C@@H](O)[C@H](N)[C@H]3O)[C@H](N)C[C@@H]2N)[C@@H](O)[C@H](O)[C@H]1O` [Kanamycin A sulfate] + CCCCNC(=O)OCC#CI [3-iodo-2-propynyl butylcarbamate (IPBC)] were 87.2 ± 9.4% and 93.4 ± 4.7%.
Regarding `c1ccc(CN(CC2=NCCN2)c2ccccc2)cc1` [Antazoline hydrochloride] + CCCCNC(=O)OCC#CI [3-iodo-2-propynyl butylcarbamate (IPBC)], the growth yield reads like this: (40 h) 82.76 ± 0.79%; (72 h) 94.28 ± 0.94%.
The matching figures for `C#C[C@]1(O)CC[C@H]2[C@@H]3CCC4=CC(=O)CC[C@]4(C)[C@H]3CC[C@@]21C` [Ethisterone] + CCCCNC(=O)OCC#CI [3-iodo-2-propynyl butylcarbamate (IPBC)]: 105 ± 2.7% and 105 ± 3.2%.
Taken in the same sequence, the figures for `C=CCN1CCCC1CNC(=O)c1cc2nn[nH]c2cc1OC` (stereo not drawn) [Alizapride hydrochloride] + CCCCNC(=O)OCC#CI [3-iodo-2-propynyl butylcarbamate (IPBC)] were 111.5 ± 0.32% and 107%.
Taken in the same sequence, the figures for `OC(CNCC(O)C1CCc2cc(F)ccc2O1)C1CCc2cc(F)ccc2O1` (stereo not drawn) [Nebivolol hydrochloride] + CCCCNC(=O)OCC#CI [3-iodo-2-propynyl butylcarbamate (IPBC)] were 11.3 ± 4.3% and 63.7 ± 18%.
Consider `NC(=O)c1cccnc1` [Nicotinamide] + CCCCNC(=O)OCC#CI [3-iodo-2-propynyl butylcarbamate (IPBC)], for which the growth yield (40 h) was determined as 106 ± 4.8% and the growth yield (72 h) came to 101.4 ± 0.94%.
Taken in the same sequence, the figures for `C=CC1=C(C(=O)O)N2C(=O)[C@@H](NC(=O)/C(=N\OCC(=O)O)c3csc(N)n3)[C@H]2SC1` [Cefixime] + CCCCNC(=O)OCC#CI [3-iodo-2-propynyl butylcarbamate (IPBC)] were 104.8 ± 0.64% and 103%.
Taken in the same sequence, the figures for `Clc1cc(Cl)c(OCC#CI)cc1Cl` [Haloprogin] + CCCCNC(=O)OCC#CI [3-iodo-2-propynyl butylcarbamate (IPBC)] were 5.24 ± 0.48% and 2.83 ± 1.6%.
The matching figures for `CC1=Nc2ccc(Cl)cc2S(=O)(=O)N1` [Diazoxide] + CCCCNC(=O)OCC#CI [3-iodo-2-propynyl butylcarbamate (IPBC)]: 97.4 ± 4% and 100.8 ± 0.94%.
As to `CC[C@H]1OC(=O)[C@H](C)[C@@H](O[C@H]2C[C@@](C)(OC)[C@@H](O)[C@H](C)O2)[C@H](C)[C@@H](O[C@@H]2O[C@H](C)C[C@H](N(C)C)[C@H]2O)[C@](C)(O)C[C@@H](C)/C(=N\OCOCCOC)[C@H](C)[C@@H](O)[C@]1(C)O` [Roxithromycin] + CCCCNC(=O)OCC#CI [3-iodo-2-propynyl butylcarbamate (IPBC)], the growth yield (40 h) amounted to 97.2 ± 9.5% and the growth yield (72 h) was found to be 96.4 ± 4.3%.
Taken in the same sequence, the figures for `CC(C)(C(=O)O)c1ccc(C(O)CCCN2CCC(C(O)(c3ccccc3)c3ccccc3)CC2)cc1` (stereo not drawn) [Fexofenadine hydrochloride] + CCCCNC(=O)OCC#CI [3-iodo-2-propynyl butylcarbamate (IPBC)] were 89.3 ± 5.4% and 95.5 ± 7.2%.
Take `OC(c1ccccc1)(c1ccccc1)C1CCNCC1` [Azacyclonol] + CCCCNC(=O)OCC#CI [3-iodo-2-propynyl butylcarbamate (IPBC)]: the growth yield by setting is: (40 h) 80.06 ± 0.32%; (72 h) 91.2 ± 1.5%.
Taken in the same sequence, the figures for `CC(C)(C)c1ccc(C(O)CCCN2CCC(C(O)(c3ccccc3)c3ccccc3)CC2)cc1` (stereo not drawn) [Terfenadine] + CCCCNC(=O)OCC#CI [3-iodo-2-propynyl butylcarbamate (IPBC)] were 47.2 ± 9.1% and 90.09 ± 0.73%.
Taken in the same sequence, the figures for `C[N+]12CCC(CC1)C(OC(=O)C(O)(c1ccccc1)c1ccccc1)C2` (stereo not drawn) [Clidinium bromide] + CCCCNC(=O)OCC#CI [3-iodo-2-propynyl butylcarbamate (IPBC)] were 95.8 ± 11% and 95.8 ± 6.6%.
The matching figures for `O=C(NCCN1CCOCC1)c1ccc(Cl)cc1` [Moclobemide] + CCCCNC(=O)OCC#CI [3-iodo-2-propynyl butylcarbamate (IPBC)]: 81.6 ± 4.8% and 89.7 ± 2%.
`Cc1c(N)c(=O)n(-c2ccccc2)n1C` [Ampyrone] + CCCCNC(=O)OCC#CI [3-iodo-2-propynyl butylcarbamate (IPBC)]: the growth yield turned out to be 104 ± 3.8% (40 h) and 105 ± 1.8% (72 h).
Regarding `CCCCc1oc2ccccc2c1C(=O)c1cc(I)c(OCCN(CC)CC)c(I)c1` [Amiodarone hydrochloride] + CCCCNC(=O)OCC#CI [3-iodo-2-propynyl butylcarbamate (IPBC)], the growth yield reads like this: (40 h) 2.06 ± 0.16%; (72 h) 2.41 ± 0.1%.
Regarding `CN(CCOc1ccc(NS(C)(=O)=O)cc1)CCc1ccc(NS(C)(=O)=O)cc1` [Dofetilide] + CCCCNC(=O)OCC#CI [3-iodo-2-propynyl butylcarbamate (IPBC)], the growth yield reads like this: (40 h) 88.79 ± 0.79%; (72 h) 90.3 ± 2%.
Consider `CCCCc1oc2ccc(NS(C)(=O)=O)cc2c1C(=O)c1ccc(OCCCN(CCCC)CCCC)cc1` [Dronedarone hydrochloride] + CCCCNC(=O)OCC#CI [3-iodo-2-propynyl butylcarbamate (IPBC)], for which the growth yield reads like this: (40 h) 6.51 ± 0.16%; (72 h) 3.25 ± 0.32%.
Taken in the same sequence, the figures for `CCCCOc1cc(C(=O)NCCN(CC)CC)c2ccccc2n1` [Dibucaine] + CCCCNC(=O)OCC#CI [3-iodo-2-propynyl butylcarbamate (IPBC)] were 85 ± 1.4% and 94.18 ± 0.21%.
Consider `CCCCCCCN(CC)CCCC(O)c1ccc(NS(C)(=O)=O)cc1` (stereo not drawn) [Ibutilide fumarate] + CCCCNC(=O)OCC#CI [3-iodo-2-propynyl butylcarbamate (IPBC)], for which the growth yield is, setting by setting: (40 h) 85 ± 1.4%; (72 h) 88.1 ± 0.63%.
Taken in the same sequence, the figures for `CCCCOc1cc(C(=O)OCCN(CC)CC)ccc1N` [Benoxinate hydrochloride] + CCCCNC(=O)OCC#CI [3-iodo-2-propynyl butylcarbamate (IPBC)] were 84.82 ± 0.64% and 91.24 ± 0.63%.
As to `CCCCC1=NC2(CCCC2)C(=O)N1Cc1ccc(-c2ccccc2-c2nnn[nH]2)cc1` [Irbesartan] + CCCCNC(=O)OCC#CI [3-iodo-2-propynyl butylcarbamate (IPBC)], the growth yield (40 h) amounted to 96.6 ± 6.7% and the growth yield (72 h) was 95.8 ± 3.5%.
The matching figures for `NS(=O)(=O)c1cc2c(cc1Cl)N=C(CSCc1ccccc1)NS2(=O)=O` [Benzthiazide] + CCCCNC(=O)OCC#CI [3-iodo-2-propynyl butylcarbamate (IPBC)]: 89.9 ± 0.32% and 94.8 ± 1.3%.
The matching figures for `O=C(OCC(O)CO)c1ccccc1Nc1ccnc2cc(Cl)ccc12` (stereo not drawn) [Glafenine hydrochloride] + CCCCNC(=O)OCC#CI [3-iodo-2-propynyl butylcarbamate (IPBC)]: 84.3 ± 2.4% and 97.3 ± 1.3%.

Values taken from the supplement of paper PMC8007513.
